PubChem BioAssay
Active and inactive are the calls of the source.

Experiments:
Albumin (Bos taurus) = Albumin (Bos taurus) (UniProt P02769); experiment: bovine serum albumin binders on microarray, profiling panel, artefact control for SMM control protein annotation, biochemical, small-molecule microarray, Alexa647 label, 635/667 nm fluorescence (AID 1118); conditions: BSA-A647 binding, fluorescence 635 nm, higher = more signal;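 further: score merges 667 nm emission intensity and signal-to-noise per printed compound spot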
[1] = small-molecule microarray binders of probe aXIP, primary screen, biochemical, NeuroSMM set, 635/667 nm fluorescence (AID 1119); conditions: higher = more signal, called active from +8 up or from −8 down;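 further: probe is the protein aXip251-270 applied at 1 µg/mL to compound-printed slides; binding of probe to printed compounds measured as 667 nm fluorescence plus signal to noise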
[2] = small-molecule binders of probe aNOTCH3, primary screen, biochemical, small-molecule microarray, 635/667 nm fluorescence (AID 1120); conditions: higher = more signal;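 further: probe is a biotin-tagged antibody raised against NOTCH3 rather than NOTCH3 protein; score merges spot fluorescence near 667 nm with spot signal to noise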
[3] = small-molecule binders of probe aNOTCH2, primary screen, biochemical, small-molecule microarray, 635/667 nm fluorescence (AID 1121); conditions: higher = more signal;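 further: score merges feature fluorescence read at 667 nm with its signal to noise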
[4] = target: Carbonic anhydrase 2 (Homo sapiens) (UniProt P00918); experiment: CAII small-molecule binders, profiling panel, biochemical, small-molecule microarray, Alexa647-labelled CAII (AID 1122); conditions: CAII-A647 binding fluorescence, higher = more signal
[5] = COS7 lysate on small-molecule microarray, probe aHis, 635 nm (AID 1123); conditions: COS7 cell lysate, fluorescence, higher = more signal;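 further: z-score combines 667nm fluorescence intensity with signal-to-noise per printed compound spot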
[6] = compound binding in COS7 lysate, probe aLAP1, primary screen, cell lysate, small-molecule microarray (AID 1124); conditions: probe aLAP1, fluorescence, higher = more signal;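 further: lysate comes from COS7 cells expressing LAP1 and is applied at 0.3 µg/mL; score merges spot fluorescence near 667 nm with signal-to-noise over triplicate slides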
Sam68 (KHDRBS1) = experiment: Sam68 small-molecule binders, primary screen, biochemical, small-molecule microarray, 635 nm fluorescence (AID 1125); conditions: small-molecule microarray binding, higher = more signal;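 further: score merges 667 nm channel intensity with signal to noise over triplicate slides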
[7] = system: Chordin-like protein 2 (CHRDL2); experiment: CHRDL2 small-molecule binders, primary screen, biochemical, small-molecule microarray, 635 nm fluorescence (AID 1126); conditions: small-molecule microarray binding, fluorescence 635 nm; higher = more signal;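 further: printed compound slides probed with Chrdl2 protein at 4 µg/mL for 1 h at 4 C; score merges 667 nm emission intensity with signal to noise over three replicate slides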
[8] = target: Concanavalin-A (Canavalia ensiformis) (UniProt P02866); experiment: ConA small-molecule binders, primary screen, artefact control for SMM control protein annotation, biochemical, small-molecule microarray, Alexa647 label, 635 nm (AID 1127); conditions: ConA-A647 binding fluorescence, higher = more signal;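 further: z combines 667 nm emission intensity with signal-to-noise across three replicate slides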
Sequence of Concanavalin-A (Canavalia ensiformis) (P02866 whole entry, looked up): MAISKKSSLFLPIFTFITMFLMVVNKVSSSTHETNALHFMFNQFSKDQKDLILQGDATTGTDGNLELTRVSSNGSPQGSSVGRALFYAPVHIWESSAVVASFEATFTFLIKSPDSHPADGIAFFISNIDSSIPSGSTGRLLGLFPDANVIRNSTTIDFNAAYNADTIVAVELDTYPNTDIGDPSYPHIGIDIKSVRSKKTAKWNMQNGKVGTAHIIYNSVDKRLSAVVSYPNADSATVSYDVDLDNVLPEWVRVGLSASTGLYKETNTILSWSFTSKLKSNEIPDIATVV

Sequence of Albumin (Bos taurus) (P02769 whole entry, looked up): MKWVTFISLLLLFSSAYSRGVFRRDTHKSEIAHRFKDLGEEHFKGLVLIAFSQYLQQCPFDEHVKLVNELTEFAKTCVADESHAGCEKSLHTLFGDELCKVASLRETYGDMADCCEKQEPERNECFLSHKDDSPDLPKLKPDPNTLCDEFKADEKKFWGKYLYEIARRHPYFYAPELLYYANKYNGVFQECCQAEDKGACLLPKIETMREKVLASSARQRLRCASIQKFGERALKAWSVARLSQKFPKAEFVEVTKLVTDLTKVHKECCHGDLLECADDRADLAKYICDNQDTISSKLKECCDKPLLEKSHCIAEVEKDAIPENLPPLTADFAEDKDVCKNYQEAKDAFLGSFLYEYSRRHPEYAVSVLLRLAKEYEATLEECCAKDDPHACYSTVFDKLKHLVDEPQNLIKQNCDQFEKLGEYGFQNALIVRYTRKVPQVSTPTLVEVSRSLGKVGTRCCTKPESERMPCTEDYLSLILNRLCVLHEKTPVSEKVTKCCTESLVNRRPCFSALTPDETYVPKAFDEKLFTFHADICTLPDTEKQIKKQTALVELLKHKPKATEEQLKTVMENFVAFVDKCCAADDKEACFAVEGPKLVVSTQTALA

Structure (SMILES) | composite z-score (Albumin (Bos taurus)) | composite Z-score [1] | composite z-score [2] | composite z-score [3] | composite z-score [4] | composite z-score [5] | composite z-score [6] | composite z-score (Sam68 (KHDRBS1)) | composite z-score [7] | composite z-score [8]
O=C(c1ccccc1)N1Cc2ccccc2C[C@@]2(N=C(c3ccc(OCCCO)cc3)O[C@H]2c2ccccc2)C1=O | -0.106 | 1.71 (inactive) | 0.0193 | -0.0876 | 0.588 | 2.43 | 0.548 | 1.3 | 0.639 | 1.05
C=CCOC(=O)[C@H]1[C@@H]2C(=O)O[C@@H](c3ccccc3)[C@@H](c3ccccc3)N2[C@@H](c2ccc(OCCOC(=O)[C@@H]3C[C@@H]4C(=O)N[C@@H](Cc5ccccc5)C(=O)N4[C@@H]3c3ccc(O)cc3)cc2)[C@]12C(=O)Nc1ccc(I)cc12 | -0.257 | 0.661 (inactive) | 0.698 | -0.092 | 0.218 | 1.33 | -0.052 | 1.16 | 0.915 | 0.92
CS(=O)(=O)CCOC(=O)C1=CC(CCCO)=CC(C2CC2)N(Cc2sc3ccccc3c2Cl)C=C1C(=O)OCCS(C)(=O)=O (stereo not given) | 1.01 | -0.0349 (inactive) | 0.398 | 0.0706 | 0.666 | 2.34 | 0.549 | 1.07 | -0.225 | 0.648
C=CCNC(=O)[C@@H]1[C@H]2C(=O)O[C@H](c3ccccc3)[C@H](c3ccccc3)N2[C@H](c2ccc(O)cc2)[C@@]12C(=O)N(C(=O)OCCOC)c1ccc(C#CCC(C(=O)OC)C(=O)OC)cc12 | 0.366 | 0.903 (inactive) | 0.0813 | -0.084 | 0.271 | 1.33 | 0.793 | 1.3 | 0.413 | 0.601
CCCC[C@@H](O)C1=C(C)Cn2c(=O)n(-c3ccccc3)c(=O)n2[C@H]1CO | 0.138 | -0.301 (inactive) | -0.0647 | -0.219 | -0.313 | 0.332 | -0.0242 | -0.92 | 0.24 | -0.827
COC(=O)[C@@]1(Cc2ccc(F)cc2)[C@H]2c3cc(C(=O)N4CCCC4)n(Cc4ccc(OC(F)(F)F)cc4)c3C[C@H]2CN1C(=O)c1ccccc1 | 0.435 | -0.328 (inactive) | 0.0026 | -0.0108 | 0.861 | 1.96 | 0.32 | -0.701 | -0.0979 | -0.484
O=C1C[C@@](C(=O)NCC(F)(F)F)(c2ccc([N+](=O)[O-])cc2)[C@@H](c2ccc(CO)cc2I)N1CC12CC3CC(CC(C3)C1)C2 | 0.506 | 0.0839 (inactive) | -0.056 | -0.13 | 0.517 | 1.48 | 1.15 | 1.29 | -0.0117 | 1.12
CN(C)C(=O)[C@]1(CCS(=O)(=O)c2ccccc2)N=C(c2ccc(OCCCO)cc2)O[C@@H]1c1ccccc1CN=[N+]=[N-] | 0.955 | 0.581 (inactive) | 0.0743 | 0.139 | 0.73 | 2.78 | 0.766 | 1.3 | -0.109 | 1.17
COc1c(C)cc(-c2nc(-c3ccccc3)c3c(c2C)CO[Si]3(C(C)C)C(C)C)cc1C | -0.116 | 0.257 (inactive) | 0.178 | -0.0048 | -0.0127 | 0.275 | -0.314 | 0.214 | 0.264 | -0.53
CO[C@H]1O[C@H](CO)[C@@H](OC(=O)Nc2cccc(F)c2)[C@H](OC(=O)Nc2ccc3c(c2)OCO3)[C@@H]1OC(=O)Nc1ccc2c(c1)OCO2 | 0.364 | 0.942 (inactive) | 0.15 | -0.0247 | 0.753 | 1.64 | 0.678 | 1.32 | 0.149 | 0.708
[N-]=[N+]=NCc1ccccc1[C@H]1OC(c2ccc(OCCCO)cc2)=N[C@@]1(Cc1ccccc1N=[N+]=[N-])C(=O)O | 0.892 | 0.59 (inactive) | 0.297 | 0.0889 | 0.63 | 1.43 | 0.455 | 1.33 | 0.0332 | 1.14
COc1ccc(C(=O)Nc2ccc(CN3C(=O)[C@@]4(O[C@@H](CC(=O)N(CCO)Cc5ccccc5)[C@H]([Si](C)(C)c5ccc(OC)cc5)[C@H]4C)c4ccccc43)cc2)cc1 | 0.469 | 0.226 (inactive) | -0.222 | -0.172 | 0.294 | 0.678 | -0.294 | 0.0422 | 1.01 | 1.1
COC(=O)c1ccc(OC)c(/C=C\CC(OC(=O)c2ccncc2)c2ccccc2)c1 (stereo not given) | -0.311 | 0.63 (inactive) | -0.0077 | -0.168 | 0.387 | 0.0584 | -0.304 | -0.0077 | 1.37 | 0.535
O=C1O[C@@H](c2ccccc2)[C@@H](c2ccccc2)N2[C@@H](c3ccccc3OCCO)[C@]3(C(=O)Nc4ccc(C#CC5(O)CCCCCC5)cc43)[C@@H](C(=O)N3CCCCCCC3)[C@H]12 | -0.411 | 9.73 (active) | 2.33 | 1.21 | 1.06 | 5.19 | 1.41 | 1.33 | 1.69 | 0.93
N#Cc1ccc(NN2C(C(O)c3ccc(B(O)O)cc3)C=CC3CN(c4ccccc4)C(=O)C32)cc1 (stereo not given) | 0.813 | -0.254 (inactive) | -0.128 | -0.188 | 0.852 | 0.417 | -0.247 | 0.141 | -0.412 | 0.133
COC(=O)[C@@]1(Cc2ccccc2)[C@H]2c3cc(C(=O)N(C)C)n(CCF)c3C[C@H]2CN1C(=O)c1ccccc1 | 1.11 | 0.507 (inactive) | 0.62 | 0.334 | 0.531 | 3.26 | 1.08 | 0.302 | -0.927 | 0.517
COc1ccc(C(O)C2C=CC3C(=O)N(c4ccccc4)C(=O)C3N2Nc2ccccc2F)c2ccccc12 (stereo not given) | 0.968 | 0.882 (inactive) | 0.785 | 0.579 | 0.762 | 2.23 | 1.34 | 1.3 | -0.316 | 1.21
COC(=O)[C@]1(Cc2ccccc2CN=[N+]=[N-])N=C(c2ccc(OCCCO)cc2)O[C@@H]1c1ccccc1N=[N+]=[N-] | -0.427 | -0.741 (inactive) | 0.0026 | 0.015 | 0.518 | 0.999 | 1.47 | 0.163 | 0.62 | 0.91
C=C(COC)/C(=C/C[C@@H](OC(=O)c1ccncc1)c1ccccc1OCCO)c1cnc2ccccc2c1 | 0.57 | 0.341 (inactive) | 0.265 | -0.0762 | 0.962 | 0.562 | 0.475 | 1.3 | 1.38 | 1.22
CCCCN1CC=CC23O[C@@H]4/C=C\CCC(C)OC(=O)C4[C@H]2C(=O)N(CCO)[C@@H]3C1=O (stereo not given in full) | 0.197 | 2.55 (inactive) | -0.0745 | -0.101 | 0.97 | 2.47 | 1.49 | 0.852 | -0.789 | -0.833
CC(C)(C)OC(=O)CC[C@@]1(C(=O)N2CCOCC2)N=C(c2ccc(OCCCO)cc2)O[C@@H]1c1ccccc1CN=[N+]=[N-] | 0.966 | 1.31 (inactive) | 0.144 | 0.23 | 0.829 | 3.77 | 0.86 | 1.29 | -0.406 | 1.09
